For 29 molecules, z-score results are on record in PubChem BioAssay.

SMILES strings stand for the structures. Active and inactive are the calls of the source.
Further: test concentration not given here.

The first assay is described as follows: basal MM1S mitochondrial membrane potential changes, profiling panel, cell-based, JC-1 fluorescence, 24 h, 100 nL compound (AID 1170). To be noted: higher = more signal.
Consider `CC(c1ccccc1)C(O)C1C=CC2C(=O)N(c3ccccc3)C(=O)C2N1Nc1ccccc1` (centres undefined), for which the z-score is -0.547. Molecule `CCOC(=O)C[C@H]1[C@H](OC(=O)c2ccc(-c3ccccc3)cc2)[C@@H](NC(=O)c2ccccc2)c2cc(OCCCO)ccc2N1C(=O)c1ccc2ccccc2n1` had a z-score of -0.386. With `CCCCN1CC=CC23O[C@@H]4C=CCOC(=O)[C@@H]4[C@H]2C(=O)N(CCCCCCO)[C@@H]3C1=O` (some centres undefined), the z-score is -0.12. Take `COc1ccc(-c2cc3c(c(Cc4ccccc4)n2)[Si](C(C)C)(C(C)C)OC3)cn1`: the z-score came out at 0.488. `COc1cc2c(cc1O)C(c1cccs1)N(Cc1ccc([N+](=O)[O-])o1)CC2` (centres undefined) yielded a z-score of 1.09. `[N-]=[N+]=NCc1ccccc1[C@@H]1OC(c2ccc(OCCCO)cc2)=N[C@]1(CCS(=O)(=O)c1ccccc1)C(=O)N1CCCCC1` yielded a z-score of -1.87. The same measure, in the same setting: to `CC(C)OC(=O)C=C1C[C@@H](c2cccc(Cl)c2)O[C@@H](c2cccc(Cl)c2)O1` belongs -1.51; to `Cc1ccc(S[C@]2(C(=O)NCC(C)C)CC(=O)N(Cc3cc(C(F)(F)F)cc(C(F)(F)F)c3)[C@@H]2c2ccc(CO)cc2)cc1`, -0.133; to `O=C(O)[C@H](Cc1ccccc1)n1cc(-c2ccccc2)nn1`, 0.348. Still for that read-out and setting: to `COC(=O)[C@@]1(Cc2ccc(OC)cc2)[C@H]2c3cc(C(=O)N(C)C)n(Cc4ccc(C(F)(F)F)nc4)c3C[C@H]2CN1C(=O)c1ccccc1` belongs -1.03; to `CCCCC(O)C1C=CC2C(=O)N(C)C(=O)C2N1N1CCCCC1` (centres undefined), -0.026. The molecule `C=CCNC(=O)[C@H]1[C@@H]2C(=O)O[C@@H](c3ccccc3)[C@@H](c3ccccc3)N2[C@@H](c2ccc(O)cc2)[C@]12C(=O)Nc1ccc(C#CCCO)cc12` displayed a z-score of -0.723. On the same count and under the same terms, to `CO[C@H]1O[C@H](CO)[C@@H](OC(=O)Nc2ccccc2-c2ccccc2)[C@H](OC(=O)Nc2ccccc2-c2ccccc2)[C@@H]1OC(=O)Nc1ccccc1-c1ccccc1` belongs 1.33.

The nature of another assay: A549 lung cancer cell viability effects, profiling panel, resazurin fluorescence, 24 h, PK04 Diversity Set (AID 1171). The settings on record: higher = more signal, called active from +8 up or from −8 down.
In the case of `COc1ccc(C(=O)Nc2cccc(CN3C(=O)[C@]4(O[C@H](CCn5cc(CCO)nn5)[C@@H]([Si](C)(C)c5ccc(OC)cc5)[C@@H]4C)c4ccccc43)c2)cc1`, the z-score was -6 (inactive).

As for `COC(=O)c1c2oc(c1C(=O)OC)C(=O)N[C@@H](C(C)C)Cn1cc(nn1)C1(CCCCC1)NC(=O)N[C@H](CO)CC2`, the z-score is 1.15 (inactive). Same read-out and setting: the figure for `O=C1NC(=O)C2C1C=CC(C(O)c1ccc(-c3ccccc3)s1)N2Nc1ccc(Cl)cc1Cl` (centres undefined) is -1.65 (inactive); for `CCOC(=O)C[C@H]1[C@H](OC(=O)c2ccc(-c3ccccc3)cc2)[C@@H](NC(=O)c2ccccc2)c2cc(OCCCO)ccc2N1C(=O)Cc1ccc(OC)cc1` it is -0.0451 (inactive).

Turning to `COC(=O)[C@@]1(Cc2ccc(OC)cc2)[C@H]2c3cc(C(=O)N4CCCC4)n(CCCNc4ncc(C(F)(F)F)cc4Cl)c3C[C@H]2CN1C(=O)c1ccccc1`, the z-score is -0.577 (inactive). With `CC(=CC1CCCCC1)[C@@H](NC(=O)c1cccnc1)c1ccc(-c2ccccc2)cc1`, the z-score was 1.49 (inactive).

As for `C=CCC(OC(C)=O)[C@@H]1[C@@H](N(Cc2ccc(-c3cccc(C(F)(F)F)c3)o2)C(=O)Cc2ccc(OC)cc2)c2cc(OCCCO)ccc2N1C(=O)c1ccc2ccccc2c1` (some centres undefined), the z-score was -0.186 (inactive).

Turning to `CCOC(=O)C1=CC[C@@H](c2ccccc2)N(S(=O)(=O)c2ccc(C)cc2)[C@H]1c1ccc(CC)cc1`, the z-score was 1.48 (inactive). The same measure, in the same setting: to `O=c1cccc(-c2ccccc2Cl)o1` belongs -0.0719 (inactive). As to `CCCCC(=C=CC[C@H](O)c1cccc(OCCO)c1)C[C@H](O)c1ccccn1`, the z-score was 2.05 (inactive). Take `COc1ccc([Si](C)(C)[C@@H]2[C@@H](CC(=O)N3CCC[C@H]3CO)O[C@]3(C(=O)N(Cc4cccc(I)c4)c4ccccc43)[C@H]2C)cc1`: the z-score is -3.17 (inactive). The same measure, in the same setting: to `COC(=O)[C@@]1(Cc2ccccc2)[C@H]2c3cc(C(=O)N4CCCC4)n(Cc4c(CO)[nH]cc(C)c4=O)c3C[C@H]2CN1C(=O)c1ccccc1` belongs 0.739 (inactive); to `CCOc1cc(C(O)C2C=CC3C(=O)N(c4ccccc4)C(=O)C3N2Nc2ccc(C(C)C)cc2)ccc1O` (centres undefined), -0.866 (inactive); to `CN(C)CCCCCCNC(=O)[C@@H]1C[C@@H]2C(=O)N3CCC[C@H]3C(=O)N2[C@@H]1c1ccc(O)cc1`, -0.908 (inactive). Take `CCC(CC)C(O)C1C=CC2C(=O)N(c3ccccc3)C(=O)C2N1Nc1ccccc1` (centres undefined): the z-score was 0.328 (inactive). The same measure, in the same setting: the figure for `COC(=O)[C@@]1(Cc2ccc(OC)cc2)[C@H]2c3cc(C(=O)N4CCCC4)n(Cc4nc5ccccc5[nH]4)c3C[C@H]2CN1C(=O)c1ccccc1` is 0.161 (inactive).
